NPSR antag: neuropeptide S receptor (human) antagonism, cAMP. Q6W5P4. AID 1461. Potency, µM (top dose mostly 38.3 µM), for the others: at the highest dose activity change, negative = inhibition, actives largely listed as inhibitors. hit rate 1% among 220,000. CHO-NPSR cells, cAMP TR-FRET, antagonist mode; note: potency is the fitted concentration of half-maximal effect; nearly all actives have a fitted effect of over 50% in size
JMJD2E inh: JMJD2E (human) inhibition; B2RXH2; JMJD2E catalytic domain, FDH-coupled NADH fluorescence (FDH is formaldehyde dehydrogenase); Potency, µM (top dose mostly 57.1 µM), without a hit: top-dose activity change, negative = inhibition, most hits filed as inhibitors; hit rate 1.6% among 230,000; AID 2147; active = well fitted inhibition curve with a large enough effect, not every such curve was filed as active; inconclusive = small, poorly fitted or top-dose-only effect, or another doubt; inactive = no such curve, though single readings can be large or run the other way;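 note: potency is the fitted concentration of half-maximal effect; 0% = wells with enzyme and -100% = buffer wells without enzyme; nearly all actives have a fitted effect of over 50% in size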
Target sequence (B2RXH2 1-337 limits assumed): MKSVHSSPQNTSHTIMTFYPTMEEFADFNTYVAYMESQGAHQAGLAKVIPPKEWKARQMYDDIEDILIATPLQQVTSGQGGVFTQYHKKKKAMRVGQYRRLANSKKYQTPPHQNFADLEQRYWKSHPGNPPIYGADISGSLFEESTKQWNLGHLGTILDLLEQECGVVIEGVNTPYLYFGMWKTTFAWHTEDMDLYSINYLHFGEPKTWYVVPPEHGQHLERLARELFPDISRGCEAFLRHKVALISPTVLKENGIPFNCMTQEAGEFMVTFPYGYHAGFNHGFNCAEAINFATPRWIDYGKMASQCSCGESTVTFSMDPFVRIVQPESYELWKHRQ
Sfp inh: blocks B. subtilis Sfp PPTase activity | Q9F4F7 | Biochemical Sfp PPTase activity, qHTS | hit rate 3.5% among 310,000 | Potency, µM, for the others: largest response in the series, negative = inhibition, most hits filed as inhibitors;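 note: the enzyme is Sfp with the accession as filed and its product quenches rhodamine fluorescence; potency is the fitted concentration of half-maximal effect; 0% = enzyme reaction without inhibitor and -100% = no enzyme wells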
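Sfp 15 nM + cpd, 15 min RT; start w/ rhodamine-CoA 5 uM, BHQ-2-YbbR 12.5 uM (final); 50 mM Hepes pH 7.6, 10 mM MgCl2, 0.01% NP-40, 0.01% BSA; read 525/598 nm at 0 and 30 min.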
RGS12 GoLoco inh: inhibitors of human Gai1-RGS12 GoLoco interaction (red fluorophore) | P63096 | Gai1:RGS12 GoLoco peptide FP, rhodamine, 10 min | Potency, µM (highest dose often 61.6 µM), for the others: at the top dose activity, negative = inhibition, hits mostly inhibitors | hit rate 0.44% among 230,000; active = well fitted inhibition curve with a large enough effect, not every such curve was filed as active; inactive = no such curve, though single readings can be large or run the other way; note: potency is the fitted concentration of half-maximal effect; nearly all actives have a fitted effect of over 30% in size
Target sequence (P63096 whole entry, looked up): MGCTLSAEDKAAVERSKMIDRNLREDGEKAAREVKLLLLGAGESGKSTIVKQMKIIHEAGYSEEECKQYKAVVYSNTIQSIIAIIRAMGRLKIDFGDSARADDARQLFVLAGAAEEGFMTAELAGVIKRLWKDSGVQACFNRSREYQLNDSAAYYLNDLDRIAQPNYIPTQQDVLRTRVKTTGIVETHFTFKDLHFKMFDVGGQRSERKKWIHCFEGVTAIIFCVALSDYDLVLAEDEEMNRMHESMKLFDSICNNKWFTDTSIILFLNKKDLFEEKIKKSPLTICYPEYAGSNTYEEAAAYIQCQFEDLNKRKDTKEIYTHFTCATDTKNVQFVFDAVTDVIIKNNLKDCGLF
ALDH1A1 block: blocks purified human ALDH1A1 activity; Purified ALDH1A1, NADH fluorescence, propionaldehyde substrate; Potency, µM (highest dose often 75.3 µM), for the others: at the top dose activity, negative = inhibition, most hits filed as inhibitors; hit rate 7.3% among 220,000; AID 1030; active = well fitted inhibition curve with a large enough effect, not every such curve was filed as active; inconclusive = small, poorly fitted or top-dose-only effect, or another doubt; inactive = no such curve, though single readings can be large or run the other way;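 note: potency is the fitted concentration of half-maximal effect; plate controls were no enzyme wells and a reference inhibitor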
FBPA coupling cs: counter-screen for Giardia aldolase inhibitors: coupling enzyme system; coupling enzyme system counterscreen, AmpLite Red fluorescence; activity change, negative = inhibition, % at 58.2 µM, hits read low; AID 2472; hit rate 0.67% among 290,000; in the data active = activity change below about -30%
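Counterscreen lacking aldolase: glyceraldehyde-3-phosphate coupling-enzyme reagent preincubated 10 min at RT with compound (at 57.5 uM final), then substrate/coupling system with AmpLite Red added; fluorescence read at 525/598 nm after 20 min RT.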
* hit, by the source's call; ? = inconclusive; · = not tested or not shown; ! = not active in a repeat; [ ] = dose if it differs, or a comment. Hits are enriched below; roughly 8.5% of the tested compounds scored in any of these assays. Unless noted, calls come from the whole dose curve; as a rule, active = well fitted curve in the direction sought with a large enough effect; inconclusive = small, poorly fitted or top-dose-only effect, or another doubt; inactive = no such curve, though single readings can be large; an effect the other way counts as inactive or inconclusive. Unless noted, % is set by controls: 0 for no effect and ±100 for the full control effect.

SMILES | NPSR antag | JMJD2E inh | Sfp inh | RGS12 GoLoco inh | ALDH1A1 block | FBPA coupling cs
CCOC(=O)C1Nc2ccc(C(=O)O)cc2C2C=CCC12 (configuration not stated) | · | · | 22µM* | · | · | -13
C/C(CC(=O)Nc1ccc(OCc2ccccc2)cc1)=N\NC(=O)C(=O)Nc1ccc(C)c(Cl)c1 | -1%[46.1 µM] | -12% | 7% | 3% | 14µM* | 6
O=C(Nc1nccs1)c1ccc(-c2ccccc2Cl)o1 | -16%[46.1 µM] | 105% | -6% | 23% | 25µM* | -2
O=C(CNC(=O)c1ccc([N+](=O)[O-])cc1)c1ccccc1 | -5%[46.1 µM] | 4% | 23% | 4% | 1% | 0
CC(C)c1cc(-c2n[nH]c(=S)n2Cc2ccccc2)cs1 | -4%[46.1 µM] | ? | -4% | 10% | 2µM* | 6
Cc1ccc(/C=N/NC(=O)c2ccccn2)o1 | 17% | -12% | 56µM* | 2% | -15% | 0
COC(=O)NC(NC(=S)Nc1ccccc1OC)C(Cl)(Cl)Cl (configuration not stated) | ? | 0% | -17% | · | 3.2µM* | 5
O=C(C[n+]1ccc(Cc2ccccc2)cc1)Nc1ccc([N+](=O)[O-])cc1Cl | 3% | 2% | 11% | 17% | 20µM* | 4
CCOC(=O)CC1COCCN1Cc1cn(C)nc1-c1ccccc1F (configuration not stated) | -3% | 1% | 14% | -8% | 10µM* | 4
Cc1ccc(C)c(NC2=CC(=O)CC(C)(C)C2)c1C#N | -26%[46.1 µM] | -16% | ? | -16% | 13µM* | -3
COC(=O)c1cc(Cc2ccc(N)c(C(=O)OC)c2)ccc1N | -17%[46.1 µM] | ? | -25% | -12% | ? | -5
COc1ccc(N=C2S/C(=C\c3ccc(OCC(=O)O)cc3)C(=O)N2CCc2c[nH]c3ccccc23)cc1 | -2% | -1% | ? | 1% | ? | 3
Cc1cc(C)c2nc(N3CCCC(C(=O)NC4CCCC4)C3)sc2c1 (configuration not stated) | · | · | -3% | · | · | -2
CSCCC(NC(C)=O)C(=O)Oc1ccc2c3c(c(=O)oc2c1)CCCC3 (configuration not stated) | -6%[46.1 µM] | ? | 10% | 10% | ? | 0
Cc1cc(C(=O)NNC(=O)CCCCC(=O)NNC(=O)c2cc(C)[nH]n2)n[nH]1 | 7% | -4% | 79µM* | -19% | -10% | 0
COc1ccc(-c2ccccc2C2NC(C(=O)O)CCC2C)cc1 (configuration not stated) | · | · | 28% | · | 12%[13.5 µM] | 0
Cc1ccc(C(=O)NCCC(=O)Nc2ccccc2C)cc1 | · | · | 1% | · | · | 1
O=C1C=CC(=O)N1c1cccc(-c2ccccc2)c1 | 5% | -1% | 1.8µM* | -26% | 0.02µM* | 5
COc1cc(OC)c(/C=N/NC(=O)c2ccncc2)c(OC)c1 | · | · | -11% | · | · | -1
CN1CCN(CCCNC(=O)c2ccc(/C=C3\Sc4ccccc4N(Cc4ccc(F)cc4)C3=O)cc2)CC1 | -41% | ? | 45µM* | 1% | -8% | 0
CC1=NN(C(N)=S)C(=O)C1N=Nc1ccc(O)cc1 (configuration not stated) | 32% | ? | 14µM* | 23% | ? | -1
N#Cc1cccc(N=c2ssnc2Cl)c1 | -45% | -22% | 7.9µM* | -23% | 1.3µM* | 4
O=C(N1CCCCC1)N1CCN(S(=O)(=O)c2cccc([N+](=O)[O-])c2)CC1 | · | · | 7% | · | · | ·
O=C(CSc1nnc(C2CC2)n1Cc1ccccc1)N1CCN(S(=O)(=O)c2ccccc2)CC1 | -24%[46.1 µM] | 2% | -5% | -18% | -4% | 2
Cc1ccc(C(=O)Nc2ccc(NC(=O)c3cccs3)cc2)cc1[N+](=O)[O-] | 1% | 13% | 21% | -1% | 11% | 3
SMILES | NPSR antag | JMJD2E inh | Sfp inh | RGS12 GoLoco inh | ALDH1A1 block | FBPA coupling cs
Cc1cc(N/N=C/c2ccc(O)cc2O)nc(N2CCOCC2)n1 | 9% | -2% | -16% | -1% | -8% | -3
O=C(O)C[C@H](NC(=O)CP(=O)(O)O)C(=O)O.[NH-][C@@H]1CCCC[C@@H]1[NH-].[Pt] | · | · | · | 7%[14.2 µM] | 8%[13.5 µM] | ·
CC1Cc2nc(SCC(=O)NCc3ccco3)n(-c3ccccc3)c(=O)c2S1 (configuration not stated) | -6% | -2% | 0% | 7% | ? | -1
C=CCn1c(O)c(C=Nc2ccc(CN3CCCCC3)cc2)c(=O)[nH]c1=S | -22% | -19% | 1% | 7% | -7% | 5
CC(NC(=S)NC1CCC(C(C)(C)C)CC1)c1ccccc1 (configuration not stated) | · | · | 10% | · | · | 1
CCCCCNc1nc2sc3c(c2c(=O)n1-c1cccc(Cl)c1)CCN(C)C3 | 27% | ? | 1% | 11% | · | -1
CN1CCc2c(sc3c2C(=O)NC(c2ccccn2)N3)C1 (configuration not stated) | -6%[46.1 µM] | ? | 16µM* | 28µM* | ? | -62*
Cn1nc(C(=O)Nc2c(-c3ccccc3)nc3sccn23)c2ccccc2c1=O | -13%[46.1 µM] | 0% | 40µM* | 38% | -1% | -2
COc1ccc(N(CC(=O)N2CCCCCC2)S(=O)(=O)c2ccccc2[N+](=O)[O-])c(OC)c1 | · | · | 11% | · | · | 1
COc1ccc(NC(=S)NC(NC(=O)c2ccc(Cl)cc2Cl)C(Cl)(Cl)Cl)c([N+](=O)[O-])c1 (configuration not stated) | ? | 0% | 17% | 7% | 22µM* | 1
COc1ccc(N(CCC#N)C(=O)/C(C#N)=C/c2cccs2)cc1 | -15% | -2% | 13% | 0% | 14µM* | -2
CN1CCN(C(=O)c2cc(-c3cccc(Cl)c3)on2)CC1 | -7%[46.1 µM] | -4% | 16% | · | 4.5µM* | 0
O=C(N/C(=C/c1ccccc1)C(=O)N1CCCCC1)c1ccccc1 | · | · | -3% | · | · | ·
CCCn1c(O)c(N=NC(=O)CNC(=O)c2cccnc2)c2ccccc21 | · | · | -2% | · | · | 0
CC(C)Oc1ccccc1C1(c2ccccc2)NC(=O)NC1=O (configuration not stated) | · | · | 5% | · | · | 1
Cc1csc(SCC(=O)Nc2cc(S(=O)(=O)N3CCOCC3)ccc2N2CCOCC2)n1 | 3% | 7% | 13% | 0% | · | -1
COc1ccc(Cc2nnc(NC(=O)Nc3ccccc3)s2)cc1OC | · | · | -18% | · | · | -1
Cc1cc2ccccc2c(=O)[nH]1 | 1%[46.1 µM] | ? | 13% | 7% | -11% | 1
CCn1nc(C)cc1-c1n[nH]c(=S)n1N | -6%[46.1 µM] | -3% | 45µM* | 3% | 0% | -2
Cc1ccc(/C=N/Nc2cc(C)nc(NCc3ccccc3)n2)cc1 | ? | -17% | 16µM* | -3% | -2% | -8
Oc1ccc(/C=N/Nc2nc(-c3cccnc3)nc3ccccc23)c(O)c1 | 39% | 22µM* | -13% | 44% | · | -5
Cc1ccccc1OCC(=O)NN1CCN(C)CC1 | 22% | -2% | 2% | 7% | 16% | 2
Cc1nc(Nc2ccc(C(=O)O)cc2)sc1-c1ccccc1 | -29% | 2% | 15% | 17% | 12% | 4
N#C/C(=C/c1ccccc1[N+](=O)[O-])c1nc(C2CC2)cs1 | -16%[46.1 µM] | -2% | 1% | 0% | 11µM* | 3
CC(=O)OCC1OC(C#CC(C)(C)C)C=CC1OC(C)=O (configuration not stated) | · | · | ? | · | ? | -1
COc1ccccc1OCC#CCNC1CCCCC1C (configuration not stated) | 7% | ? | -8% | -10% | ? | -1

Bioassay records: PubChem BioAssay, National Center for Advancing Translational Sciences (NCATS)
